Among the data in PubChem BioAssay (NCI) are growth values, retold here.

Several values for one entry are separate records, joined by “and”; a condition that tells them apart may be missing. Identical values can stand only once. Compounds without any hit were thinned out: in the full panel of roughly 83,000, 20% have a hit.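 Percent growth is the endpoint: 0 to 100 indicates growth inhibition (40 means 60% inhibition), 0 means no net growth, and negative values indicate cell death.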 Activity calls are given as the source filed them. The calls were made as follows: active = growth percent below 10; inactive = the rest.

The subject of the experiment is MDA-MB-468 breast. In words: NCI-60 one-dose screen, 48 h (100 = growth as untreated, 0 = no growth, -100 = all killed). To be noted: 10 µM unless noted.
With `O=C1OCC2=C1C(c1cccc(C(F)(F)F)c1)c1cc3c(cc1N2CCO)OCO3` (stereo not given), the growth was -5.36% (active).

In the case of `CCCN1CCN(c2ccc3nc(-c4ccc5nc(-c6ccc(OCC)cc6)[nH]c5c4)[nH]c3c2)CC1`, the growth was -67.6% (active). Then `O=C(Nc1ccncc1)C(=O)c1cn(S(=O)(=O)c2ccccc2F)c2ccccc12`, with 16.4% (inactive); and `COc1cc2nc(-c3ccc(Cl)cc3)cc(OCCCN3CCC(O)CC3)c2cc1OC`, with 52.9% (inactive).

As to `O=Nc1ccc(Nc2ccccc2)cc1`, the growth is -8.9% (active). As for `[B-][N+](CC)(CC)c1ccccc1`, the growth is 104% (inactive).

Consider `CCc1ccc(Nc2cc(C)nc3nc(C)nn23)cc1`, for which the growth is -87.8% (active). Then `CC1=NN(c2ccc(S(=O)(=O)O)cc2)C(=O)C1N=Nc1ccc(-c2ccc(N=Nc3ccc(OS(=O)(=O)c4ccc(C)cc4)cc3)c(S(=O)(=O)O)c2)cc1` (stereo not given), with 86.8% (inactive). Regarding `COc1cccc(/C=C2\COc3ccc(O)cc3C2=O)c1OC`, the growth is 43.9% (inactive). As to `Nc1ncc(-c2ccc3ncnc(N4CCc5cc(F)c(Cl)cc54)c3c2)cn1`, the growth is 15.8% (inactive) and -64% (active). For the compound `COC1=CC(c2ccc[nH]2)=N/C1=C\c1[nH]c(C)c(C(=O)CCCCC(=O)NCc2ccccc2)c1C`, the growth is 4.21% (active). Turning to `Cc1ccc(C(=O)/C(=C\c2ccc([N+](=O)[O-])cc2)S(=O)Cc2ccc(Cl)cc2)cc1` (stereo not given), the growth is 24.3% (inactive).

`COc1ccc(C/C(C)=C(/c2ccc(OCCN3CCCCCC3)cc2)c2ccc(OC(=O)NCc3ccccc3)cc2)cc1`: the growth was 83% (inactive). With `Cc1n(Cc2ccc3ccccc3n2)cc[n+]1Cc1ccc2ccccc2n1`, the growth is 8.07% (active). Then `O=S(=O)(Nc1ccc(Cl)c(F)c1)c1ccc(-c2cnc(C3CC3)o2)cc1`, with -25.4% (active). As to `O=S(=O)(Nc1cccc2ccccc12)c1ccc(-c2cnc(C3CC3)o2)cc1`, the growth was 0.881% (active). Then `N#C/C(=C\c1ccc([N+](=O)[O-])cc1)n1nnc2cc(F)c(F)cc21`, with -40% (active); and `CN1c2ccccc2Sc2cc(/C=N/Nc3ccnc4cc(Cl)ccc34)ccc21`, with 52.7% (inactive).

For `N#C/C(=N\Nc1ccccc1)C(=O)Nc1cc(-c2ccccc2)nn1-c1ccccc1`, the growth is -3.2% (active). Then `Cc1nc(Nc2ccccn2)sc1C(=O)/C=C/c1ccc(Cl)cc1`, with 16.4% (inactive); and `COc1ccc(NC(=S)N/N=C/c2ccccc2SSCCC(=O)OC[C@H]2O[C@H](O)[C@H](O)[C@@H](O)[C@@H]2O)cc1`, with -8.32% (active). Then `Cc1nc(/N=C(\N)NC(=O)Nc2ccccc2Cl)sc1C`, with 2.23% (active); and `Nc1ncn([C@@H]2O[C@H](CO)[C@@H](O)[C@H]2O)c(=O)n1`, with 33.2% (inactive); and `Cc1cc(C)n(C(=O)CSc2nc3sc4c(c3c(=O)n2-c2ccccc2)CCCCC4)n1`, with 111% (inactive).

As to `COc1ccc(/C(C)=N/NC(=O)CSc2nc3ccccc3c(=O)n2Cc2ccc(S(N)(=O)=O)cc2)c(OC)c1`, the growth was 93.9% (inactive). Turning to `COc1cccc(C2C(C#N)=C(N)Oc3cc(OC)ccc32)c1` (stereo not given), the growth is 41.4% (inactive). Then `Cc1ccc(NC(=O)Cc2ccc(/C=C/C(=O)c3ncc[nH]3)cc2)cc1`, with -0.436% (active). Then `CCc1ccc(NC(=O)N[C@@H](Cc2cc(F)cc(F)c2)C(=O)N[C@@H]2C(=O)N3C[C@H](O)C[C@H]3C(=O)N3CCOC[C@H]3C(=O)N[C@@H](C)C(=O)N3C[C@H](C)C[C@H]3C(=O)O[C@H]2C)cc1`, with 14.8% (inactive); and `O=C(Nc1ncc(Cc2ccc(Cl)cc2)s1)c1ccc2c(c1)OCCO2`, with 47.1% (inactive). For `COc1cc(Nc2ncc3c(n2)-c2ccc(Cl)cc2C(c2c(F)cccc2OC)=NC3)ccc1C(=O)O`, the growth is 61.9% (inactive).
